Tau FP inhib = tau fibrillization inhibition (FP); P10636; K18 P301L tau heparin fibrillization, Alexa594 FP, 6 h; Potency, µM (highest dose often 57.7 µM), without a hit: at the highest dose activity, negative = inhibition, actives largely listed as inhibitors; actives 0.39% (n = 280,000); AID 1468; also: nearly all actives have a fitted effect of over 55% in size
Target sequence (P10636 561-689 P618L limits assumed): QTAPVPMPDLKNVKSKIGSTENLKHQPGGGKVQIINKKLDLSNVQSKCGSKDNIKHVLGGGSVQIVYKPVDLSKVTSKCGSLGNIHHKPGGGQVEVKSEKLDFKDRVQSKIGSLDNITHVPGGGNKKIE
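Heparin (20 uM) drove fibril formation of recombinant tau K18 P301L, 15 uM unlabeled with 0.24 uM Alexa 594 label, for 6 hr at 37 C in 100 mM sodium acetate pH 7. Fluorescence polarization (555/632 nm) read 1 hr after 30 uM ThT.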
HPGD block = HPGD (human) dehydrogenase inhibition; P15428; purified HPGD, NADH fluorescence kinetic, PGE2 substrate; Potency, µM, inactives show at the top dose activity change, negative = inhibition, hits mostly inhibitors; actives 4.3% (n = 150,000); AID 894; active = well fitted inhibition curve with a large enough effect, not every such curve was filed as active; inconclusive = small, poorly fitted or top-dose-only effect, or another doubt; inactive = no such curve, though single readings can be large or run the other way
Target sequence (P15428 whole entry, looked up): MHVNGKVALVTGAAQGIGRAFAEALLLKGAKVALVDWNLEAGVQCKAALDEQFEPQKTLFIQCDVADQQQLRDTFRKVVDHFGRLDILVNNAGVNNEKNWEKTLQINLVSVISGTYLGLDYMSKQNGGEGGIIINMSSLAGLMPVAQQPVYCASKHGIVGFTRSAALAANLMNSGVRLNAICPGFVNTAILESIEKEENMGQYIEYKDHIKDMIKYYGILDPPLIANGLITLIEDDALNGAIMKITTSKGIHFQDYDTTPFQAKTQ
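20 nM HPGD preincubated 15 min at room temperature with compound in 50 mM Tris-HCl pH 8, 0.01% Tween 20. Started with 1 mM NAD+ and 30 uM prostaglandin E2; NADH fluorescence (360/450 nm) read 5 times over 30-s intervals, last minus first.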
Tau ThT inhib = inhibitors of human tau fibril formation, thioflavin T binding; P10636; recombinant tau K18 P301L, heparin-induced fibrillization, ThT fluorescence; Potency, µM (top dose mostly 57.4 µM), without a hit: at the highest dose activity, negative = inhibition, actives largely listed as inhibitors; actives 2.1% (n = 270,000); also: nearly all actives have a fitted effect of over 55% in size
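ThT emission at 510 nm, taken 1 hr after adding 30 uM dye, quantifies aggregates formed when 20 uM heparin acts on human tau K18 P301L for 6 hr at 37 C.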
ALDH1A1 inh = blocks purified human ALDH1A1 activity; AID 1030; actives 7.3% (n = 220,000); Purified ALDH1A1, NADH fluorescence, propionaldehyde substrate; Potency, µM (series often up to 75.3 µM), for the others: top-dose activity, negative = inhibition, usual class: inhibitors; P00352; active = well fitted inhibition curve with a large enough effect, not every such curve was filed as active; inconclusive = small, poorly fitted or top-dose-only effect, or another doubt; inactive = no such curve, though single readings can be large or run the other way;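 also: plate controls were no enzyme wells and a reference inhibitor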
NPSR antagonist = blocks cAMP signaling of the human neuropeptide S receptor; CHO-NPSR cells, cAMP TR-FRET, antagonist mode; Potency, µM (series often up to 38.3 µM), without a hit: at the highest dose activity change, negative = inhibition, actives largely listed as inhibitors; AID 1461; actives 1% (n = 220,000); also: nearly all actives have a fitted effect of over 50% in size
Tau fluor counter = counter-screen for tau fibril formation inhibitors; actives 0.93% (n = 280,000); tau K18 P301L Alexa594 fluorescence, heparin fibrillization; Potency, µM (top dose mostly 57.7 µM), for inactives: at the highest dose activity change, negative = decrease; AID 1463; also: nearly all actives have a fitted effect of over 55% in size
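Human tau K18 P301L (15 uM unlabeled, 0.24 uM Alexa 594-labeled) in 100 mM sodium acetate pH 7 with 20 uM heparin, 6 hr at 37 C. ThT 30 uM added, 1 hr ambient; Alexa 594 FP and total fluorescence read at 555/632 nm.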
* hit, by the source's call; [ ] = another dose, or the depositor's remark. In the library only some 9.5% were active in any assay of this set; here they are far more common. Unless noted, calls follow the shape of the dose curve; as a rule, active = well fitted curve in the direction sought with a large enough effect; inconclusive = small, poorly fitted or top-dose-only effect, or another doubt; inactive = no such curve, though single readings can be large; an effect the other way counts as inactive or inconclusive. Unless noted, % is scaled to controls: 0 for no effect and ±100 for the full control effect; potency is read from the fitted curve at half-maximal effect.

What do the screens show for `COc1cc2c(=O)n(Cc3ccco3)c(=O)n(CC(=O)c3ccc(Br)cc3)c2cc1OC`?
Tau FP inhib: inconclusive; HPGD block: -3%; Tau ThT inhib: inconclusive; ALDH1A1 inh: 0.4µM*; NPSR antagonist: -1%[46.1 µM]; Tau fluor counter: -28%

Results for CCOC(=O)C1CN(S(=O)(=O)c2ccc(C)cc2)c2cc(S(=O)(=O)CC)ccc2O1 (stereo unspecified) ?
Tau FP inhib: -1%; HPGD block: -10%; Tau ThT inhib: 7%; ALDH1A1 inh: inconclusive; NPSR antagonist: -19%[46.1 µM]; Tau fluor counter: -7%

Results for Cc1ccc(-c2nnc3ccc(SCC(=O)NCc4ccco4)nn23)cc1 ?
Tau FP inhib: 9%; HPGD block: -11%; Tau ThT inhib: -2%; ALDH1A1 inh: -13%; NPSR antagonist: -8%[46.1 µM]; Tau fluor counter: 2%

How did CCOc1cc(/C=N/Nc2nc(-c3cccs3)c(NC(C)=O)s2)ccc1O do in these assays?
Tau FP inhib: -12%; Tau ThT inhib: 25µM*; NPSR antagonist: -20%; Tau fluor counter: inconclusive

What do the screens show for `CCOc1ccc(C(=O)Nc2ccccc2NC(C)=O)cc1OCC`?
Tau FP inhib: 1%; Tau ThT inhib: 3%; ALDH1A1 inh: 0%; NPSR antagonist: 11%; Tau fluor counter: 3%

How did C=C1C[C@@]23C[C@@]1(O)CC[C@@H]2[C@]12C=C[C@@H](O)[C@](C)(C(=O)O1)[C@@H]2[C@@H]3C(=O)O do in these assays?
Tau FP inhib: 7%; HPGD block: -5%; Tau ThT inhib: -3%; ALDH1A1 inh: 6%; Tau fluor counter: -1%

What do the screens show for `CC(C)Cc1nnc(NS(C)(=O)=O)s1`?
Tau FP inhib: 1%; HPGD block: -19%; Tau ThT inhib: -12%; ALDH1A1 inh: 25µM*; NPSR antagonist: -2%[46.1 µM]; Tau fluor counter: 0%

What do the screens show for `CC(C)c1nnc(SCC(=O)N2CCc3ccccc32)n1N`?
Tau FP inhib: -6%; Tau ThT inhib: -19%; ALDH1A1 inh: inconclusive; NPSR antagonist: -1%; Tau fluor counter: 2%

How did CCC/C(=N/NC(=O)c1csc(C)c1C)c1ccc(Cl)s1 do in these assays?
Tau FP inhib: -1%; HPGD block: -22%; Tau ThT inhib: -10%; ALDH1A1 inh: -14%; NPSR antagonist: -6%[46.1 µM]; Tau fluor counter: -16%

Results for Cc1cccc(NC(=O)c2ccc(-n3cccn3)c([N+](=O)[O-])c2)c1 ?
Tau FP inhib: 0%; Tau ThT inhib: 6.3µM*; ALDH1A1 inh: inconclusive; NPSR antagonist: -10%[46.1 µM]; Tau fluor counter: inconclusive

What do the screens show for `N#Cc1ccccc1Cn1cc(/C=C/[N+](=O)[O-])c2ccccc21`?
Tau FP inhib: 4%; HPGD block: 40µM*; Tau ThT inhib: inconclusive; ALDH1A1 inh: 3.5µM*; NPSR antagonist: inconclusive; Tau fluor counter: -22%

Results for N#Cc1c(NC(=O)Cn2c(=O)oc3ccccc32)oc(-c2ccccc2)c1-c1ccccc1 ?
Tau FP inhib: 1%; HPGD block: inconclusive; Tau ThT inhib: -2%; ALDH1A1 inh: 13µM*; NPSR antagonist: -12%[46.1 µM]; Tau fluor counter: inconclusive

What do the screens show for `C=CCNC(=O)COC(=O)c1cccnc1Nc1ccccc1F`?
Tau FP inhib: -9%; Tau ThT inhib: -10%; ALDH1A1 inh: 6%; NPSR antagonist: -9%; Tau fluor counter: -16%

Results for NC(=O)CSc1nnnn1-c1cccc(O)c1 ?
Tau FP inhib: 2%; Tau ThT inhib: 3%; Tau fluor counter: 0%

What do the screens show for `COc1ccc(OC)c(N2C(N)=NC(N)=NC23CCCC3)c1`?
Tau FP inhib: -2%; Tau ThT inhib: inconclusive; ALDH1A1 inh: 22µM*; NPSR antagonist: -5%[46.1 µM]; Tau fluor counter: -19%

How did NC(=O)N/N=C1\CC[C@H](O)C[C@@H]1CC(=O)O do in these assays?
HPGD block: -3%; ALDH1A1 inh: 17%[13.5 µM]
